Drawing on PubChem BioAssay, this text covers composite z-score and z-score for 17 compounds.

Experiment [1] relates to XIP peptide (Xip251-270) binding. Put plainly: small-molecule binders of XIP peptide, primary screen, biochemical, small-molecule microarray, fluorescence 635/667 nm, 0.1 µg/mL protein (AID 1182). The following applies: fluorescent protein binding, 635 nm, higher = more signal, called active from +8 up or from −8 down.
The next experiment deals with XIP peptide (Xip251-270). Put plainly: small-molecule binders of XIP peptide, primary screen, biochemical, small-molecule microarray, fluorescence 635/667 nm, 0.5 µg/mL protein (AID 1183). The following applies: small-molecule microarray binding, fluorescence 635 nm; higher = more signal.
Experiment [2] is described as follows: Plasmodium falciparum growth inhibition, primary screen, strain 3D7, DAPI fluorescence, 100 nL (AID 1184).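 Further: parasites grown inside human red blood cells in medium with human serum.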 The settings on record: P. falciparum 3D7 growth, 3 d, higher = more signal.
Experiment [3] concerns the target Homeobox protein Hox-A13 (Mus musculus) (UniProt Q62424). Put plainly: inhibitors of HoxA13-DNA binding, primary screen, biochemical, fluorescence polarization, labeled oligonucleotide (AID 1185). The following applies: 15 min, higher = more signal, called active from +8 up or from −8 down. (In general: Polarisation of emitted light reports the rotation of a fluorescent probe.)

A short description of experiment [4]: inhibitors of hydroxyurea-induced Chk1 phosphorylation, primary screen, imaging, HeLa, phospho-Chk1 antibody, percent positive cells (AID 1186). The settings on record: hydroxyurea-induced phospho-Chk1 immunofluorescence imaging, higher = more signal.
Experiment [5] in a line: inhibitors of hydroxyurea-induced Chk1 phosphorylation, primary screen, imaging, HeLa, phospho-Chk1 nuclear intensity (AID 1187). The settings on record: hydroxyurea-induced phospho-Chk1 immunofluorescence imaging, higher = more signal.

Activity calls are given as the source filed them. Unless noted, how the calls were made is not given here.

Homeobox protein Hox-A13 (Mus musculus), sequence (Q62424 whole entry, looked up): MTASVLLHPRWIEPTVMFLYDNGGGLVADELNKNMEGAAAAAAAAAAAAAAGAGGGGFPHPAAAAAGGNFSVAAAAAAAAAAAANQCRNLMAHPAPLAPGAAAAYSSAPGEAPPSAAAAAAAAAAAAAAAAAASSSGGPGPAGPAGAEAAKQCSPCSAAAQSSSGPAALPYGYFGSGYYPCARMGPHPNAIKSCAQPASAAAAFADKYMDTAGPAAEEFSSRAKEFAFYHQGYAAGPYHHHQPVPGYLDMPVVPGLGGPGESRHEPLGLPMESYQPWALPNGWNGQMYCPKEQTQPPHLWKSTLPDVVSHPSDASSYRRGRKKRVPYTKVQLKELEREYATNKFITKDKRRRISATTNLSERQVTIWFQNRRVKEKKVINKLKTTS

Consider `C=CCOC(=O)[C@H]1[C@@H]2C(=O)O[C@@H](c3ccccc3)[C@@H](c3ccccc3)N2[C@@H](c2ccc(OCCOC(=O)[C@H]3C[C@H]4C(=O)N5CCC[C@H]5C(=O)N4[C@H]3c3ccc(O)cc3)cc2)[C@]12C(=O)Nc1ccccc12`, for which the composite z-score in experiment [1] was 0.0734 (inactive); in the experiment on XIP peptide (Xip251-270), 0.803. The z-score in experiment [2] is -1.62; in experiment [3] it was 1.42 (inactive); in experiment [4] it was -0.398 (inactive); in experiment [5], 0.207 (inactive).

As to `COC(=O)C(CC#Cc1ccc2c(c1)[C@]1(C(=O)N2)[C@H](C(=O)O)[C@H]2C(=O)O[C@H](c3ccccc3)[C@H](c3ccccc3)N2[C@@H]1c1ccc(O)cc1)C(=O)OC`, the composite z-score in experiment [1] is 0.12 (inactive); in the experiment on XIP peptide (Xip251-270) it was 0.713. Further, the z-score in experiment [2] was 0.49; in experiment [3], -6.07 (inactive); in experiment [4], -0.287 (inactive); in experiment [5], -0.507 (inactive).

Turning to `COCCOC(=O)N1C(=O)[C@@]2(c3cc(C#CCCO)ccc31)[C@H](C(=O)N1CCN(c3ncccn3)CC1)[C@H]1C(=O)O[C@H](c3ccccc3)[C@H](c3ccccc3)N1[C@@H]2c1ccccc1OCCO`, the composite z-score in experiment [1] is 0.954 (inactive); in the experiment with XIP peptide (Xip251-270), 0.655. Further, the z-score in experiment [2] was -2.28; in experiment [3], -1.58 (inactive); in experiment [4] it was -0.0632 (inactive); in experiment [5], 0.111 (inactive).

Consider `CCCCCC1=C2CNC(CCC)(C(=O)OC)C=C2C(C)C1=O` (configuration not stated), for which the composite z-score in experiment [1] is 0.455 (inactive); in the experiment with XIP peptide (Xip251-270), -0.0874. For the same compound, the z-score in experiment [2] was -0.175; in experiment [3], -6.92 (inactive); in experiment [4], 0.138 (inactive); in experiment [5] it was 0.466 (inactive).

Take `O=C1C[C@]2(c3ccc([N+](=O)[O-])cc3)C(=O)N(CCN3CCOCC3)c3cc(CO)ccc3[C@H]2N1C1CCCCC1`: the composite z-score is 1.2 (inactive) in experiment [1] and 0.314 in the experiment with XIP peptide (Xip251-270). Moreover, the z-score in experiment [2] was 0.476; in experiment [3], -2.02 (inactive); in experiment [4], -0.533 (inactive); in experiment [5], -0.355 (inactive).

Turning to `C=CCNC(=O)[C@@H]1[C@H]2C(=O)O[C@H](c3ccccc3)[C@H](c3ccccc3)N2[C@H](c2ccccc2OCCO)[C@@]12C(=O)N(C(=O)OCCOC)c1ccc(C#CCNC(N)=O)cc12`, the values for the composite z-score (in experiment [1]; with XIP peptide (Xip251-270)) were 0.347 (inactive) and 0.66, respectively. Further, the z-score in experiment [2] is -0.531; in experiment [3] it was -1.84 (inactive); in experiment [4], -0.189 (inactive); in experiment [5] it was -0.159 (inactive).

As for `CCCCCN1CC=CC23O[C@@H]4/C=C\CCCOC(=O)C4[C@H]2C(=O)N(C(CO)C(C)C)[C@@H]3C1=O` (some centres not stated), the composite z-score in experiment [1] is -0.0186 (inactive); in the experiment on XIP peptide (Xip251-270), 0.0798. Also, the z-score in experiment [2] is 0.609; in experiment [3], -4.65 (inactive); in experiment [4] it was -0.609 (inactive); in experiment [5] it was -0.33 (inactive).

Consider `O=C1OCCC/C=C\[C@H]2OC34C=CCN(Cc5ccccc5)C(=O)[C@H]3N(CCCCCCO)C(=O)[C@@H]4C12` (some centres not stated), for which the figures for the composite z-score (in experiment [1]; in the experiment on XIP peptide (Xip251-270)) were 0.704 (inactive) and -0.819, respectively. Also, the z-score was -0.364 in experiment [2], -5.34 (inactive) in experiment [3], -0.121 (inactive) in experiment [4] and 0.0626 (inactive) in experiment [5].

On to `C=CC[C@]1(C(=O)N2CCCCC2)N=C(c2ccc(OCCCO)cc2)O[C@H]1c1ccccc1`, for which the composite z-score in experiment [1] was 0.754 (inactive); in the experiment on XIP peptide (Xip251-270) it was 0.807. For the same compound, the z-score is -2.03 in experiment [2], -5.69 (inactive) in experiment [3], -0.0473 (inactive) in experiment [4] and 0.452 (inactive) in experiment [5].

As to `CC(C)(C)OC(=O)CC[C@@]1(C(=O)NCCN2CCOCC2)N=C(c2ccc(OCCCO)cc2)O[C@@H]1c1ccccc1N=[N+]=[N-]`, the composite z-score is 0.171 (inactive) in experiment [1] and 0.401 with XIP peptide (Xip251-270). For the same compound, the z-score in experiment [2] is -1.85; in experiment [3], -3.61 (inactive); in experiment [4], 0.17 (inactive); in experiment [5], 0.297 (inactive).

As for `COc1cc(OC)c(C(O)C2C=CC3C(=O)NC(=O)C3N2Nc2ccc(Cl)cc2Cl)cc1Br` (configuration not stated), the composite z-score in experiment [1] is 1.11 (inactive); in the experiment on XIP peptide (Xip251-270), 0.369. For the same compound, the z-score in experiment [2] is -0.0679; in experiment [3] it was -5.65 (inactive); in experiment [4], 0.66 (inactive); in experiment [5] it was 0.862 (inactive).

As to `COCCOC(=O)N1C(=O)[C@@]2(c3cc(C#CC4(O)CCCCCC4)ccc31)[C@H](c1ccc(O)cc1)N1[C@H](c3ccccc3)[C@H](c3ccccc3)OC(=O)[C@H]1[C@@H]2C(=O)Nc1nc2ccccc2s1`, the values for the composite z-score (in experiment [1]; with XIP peptide (Xip251-270)) were 1.18 (inactive) and 0.708, respectively. The z-score is -0.326 in experiment [2], -1.3 (inactive) in experiment [3], 0.227 (inactive) in experiment [4] and 0.428 (inactive) in experiment [5].

Consider `CCN(CC)c1ccc(N2CC=CC34O[C@@H]5/C=C\CCC(C)OC(=O)C5[C@H]3C(=O)N(C(CO)C(C)C)[C@@H]4C2=O)cc1` (some centres not stated), for which the composite z-score in experiment [1] is 0.0003 (inactive); with XIP peptide (Xip251-270) it was -0.431. The z-score was -0.214 in experiment [2], -6.03 (inactive) in experiment [3], 0.0858 (inactive) in experiment [4] and 0.0174 (inactive) in experiment [5].

With `COCCOC(=O)N1C(=O)[C@@]2(c3cc(C#CCCO)ccc31)[C@H](C(=O)Nc1nc3ccccc3s1)[C@H]1C(=O)O[C@H](c3ccccc3)[C@H](c3ccccc3)N1[C@@H]2c1ccc(OCCO)cc1`, the composite z-score in experiment [1] is 0.886 (inactive); with XIP peptide (Xip251-270), 0.744. For the same compound, the z-score in experiment [2] is -1.12; in experiment [3], 0.518 (inactive); in experiment [4], -0.502 (inactive); in experiment [5], -0.558 (inactive).

For `CN1C(=O)C2C=CC(C(O)c3ccc(-c4ccccc4)s3)N(N(c3ccccc3)c3ccccc3)C2C1=O` (configuration not stated), the figures for the composite z-score (in experiment [1]; in the experiment on XIP peptide (Xip251-270)) were 0.254 (inactive) and 0.322, respectively. In addition, the z-score was 0.33 in experiment [2], 0.329 (inactive) in experiment [3], 0.288 (inactive) in experiment [4] and -0.108 (inactive) in experiment [5].

`CN1C(=O)C2C=CC(C(O)C3=C[C@H]4C[C@@H](C3)C4(C)C)N(Nc3ccccc3)C2C1=O` (some centres not stated): the composite z-score in experiment [1] is 0.654 (inactive); in the experiment on XIP peptide (Xip251-270), 0.151. Moreover, the z-score is 0.821 in experiment [2], -3.75 (inactive) in experiment [3], -0.556 (inactive) in experiment [4] and -0.864 (inactive) in experiment [5].

As for `COC(=O)[C@@]1(Cc2ccc(F)cc2)[C@H]2c3cc(C(=O)N4CCCC4)n(Cc4ccc(C)o4)c3C[C@H]2CN1C(=O)c1ccccc1`, the results for the composite z-score (in experiment [1]; in the experiment with XIP peptide (Xip251-270)) were 0.205 (inactive) and 0.705, respectively. The z-score in experiment [2] was -1.14; in experiment [3], -4.22 (inactive); in experiment [4] it was -0.289 (inactive); in experiment [5], -0.163 (inactive).
